The record followed here is publication PMC5540273 (PLoS ONE, 2017).
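Further: KINOMEscan kinase panel screen.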

This test has as its system T1, p38-gamma.
T1 construct: gene MAPK12
Conditions: concentration: 1 μM, replicates: in singlicate; n = 1.
For `NS(=O)(=O)c1cccc(N/C=C2\C(=O)Nc3ccc(S(=O)(=O)Cc4c(Cl)cccc4Cl)cc32)c1` [GSK398099], the “%Inh” value came to 7%.

Consider `COC(=O)c1cccc(NC(=O)NC2CCN(c3ccnc(Nc4ccc(F)cc4)n3)C2)c1` (stereo not shown) [GSK1379725], for which the “%Inh” value is listed as 0%.

Take `COc1ccc(CSc2nnc(-c3ccc4nccn4c3)o2)cc1C(F)(F)F`: the “%Inh” value turned out to be 3%.

Regarding `Nc1ncnc2occ(-c3ccc4c(c3)CCN4C(=O)Cc3cc(F)ccc3F)c12` [GSK2645446], the “%Inh” value is 7%.

Take `CNc1nc(-c2ccc3c(N)n[nH]c3c2)cc(N2C[C@@H](C(=O)NC3CCCCC3)OC[C@H]2C)n1` [GSK2375584]: the “%Inh” value is listed as 23%.

Consider `CN1c2ccc(-c3ccc(C(N)=O)cc3)cc2-c2[nH]ncc2S1(=O)=O`, for which the “%Inh” value is reported as 0%.

Turning to `Cn1cncc1C(=O)NC1CCN(c2ccnc(Nc3ccc(F)cc3)n2)C1` (stereo not shown) [GSK1379717], the “%Inh” value worked out at 0%.

In the case of `Cc1ccc(NC(=O)Nc2ccc(Cl)cc2)cc1-c1ccc(C(=O)Nc2ccncc2)cc1` [GSK1398472], the “%Inh” value came to 23%.

As for `Cc1ccccc1-c1cc(-c2c[nH]nc2-c2ccccn2)ccn1` [GW680061], the “%Inh” value stood at 0%.

`COC(=O)C(NC(=O)NC1CCN(c2ccnc(Nc3ccc(F)cc3)n2)C1)c1ccccc1` (stereo not shown) [GSK1379712]: the “%Inh” value stood at 23%.

For `O=C1NC(=O)C(c2ccc(Cl)cc2)=C1Nc1cccc(Cl)c1` [SB-317651], the “%Inh” value is listed as 11%.

With `Cc1cnc(N)c(/C=C/c2cncc(C(=O)NCCc3ccc(Cl)cc3Cl)c2)c1.Cl` [GSK190937], the “%Inh” value was 52%.

As for `O=c1cc(N2CCOCC2)nc2n(Cc3ccccc3F)ccn12` [GSK2297428], the “%Inh” value was 0%.
